Data: PubChem BioAssay
The source made the active and inactive calls.

Assays:
[1] = tested on: Plasmodium falciparum Sir2 (PF13_0152, Sir2A); assay: pfSir2 binders on small-molecule microarrays, primary screen, biochemical, small-molecule microarray, 635 nm fluorescence (AID 1098); settings: small-molecule microarray binding, fluorescence 635 nm; higher = more signal;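 note: score merges spot fluorescence intensity with its signal-to-noise ratio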
[2] = small-molecule microarray binders of probe aDKK1, primary screen, biochemical, biotinylated probe, 635/667 nm fluorescence (AID 1099); settings: higher = more signal;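 note: score merges 667nm spot fluorescence with signal to noise across triplicate slides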
[3] = small-molecule microarray binders of probe aCHRDL2, primary screen, biochemical, biotinylated probe, 635/667 nm fluorescence (AID 1100); settings: higher = more signal
[4] = splicing luciferase reporter signal modulators, primary screen, spliceosome inhibition project, cell-based, HEK293, splice +/- reporter (AID 1101); settings: luminescence, 24 h, higher = more signal, called active from +8 up or from −8 down;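 note: HEK293 cells carrying a splicing-competent luciferase reporter gene; test concentration not given here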
[5] = molecular target: Fibroblast growth factor 10 (Homo sapiens) (UniProt O15520); assay: FGF10 binders on small-molecule microarrays, primary screen, biochemical, small-molecule microarray, 635 nm fluorescence (AID 1102); settings: FGF10 binding, fluorescence 635 nm, higher = more signal
[6] = tested on: glycogen synthase kinase-3 (GSK3A per assay name; protocol says GSK3B); assay: GSK3 binders on small-molecule microarrays, primary screen, biochemical, small-molecule microarray, 635 nm fluorescence, GSK3A (AID 1103); settings: small-molecule microarray binding, fluorescence 635 nm; higher = more signal; note: the record names both GSK3A and GSK3B
[7] = molecular target: Epidermal growth factor receptor (Homo sapiens) (UniProt P00533); assay: EGFR binders on small-molecule microarrays, primary screen, biochemical, small-molecule microarray, 635 nm fluorescence (AID 1104); settings: EGFR binding, higher = more signal;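 note: score merges 667 nm emission intensity with spot signal to noise over triplicate slides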
[8] = molecular target: Follistatin-related protein 3 (Homo sapiens) (UniProt O95633); assay: FSTL3 binders on small-molecule microarrays, primary screen, biochemical, small-molecule microarray, 635 nm fluorescence (AID 1105); settings: FSTL3 binding, higher = more signal;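 note: score merges emission near 667 nm and signal to noise per printed spot across three slides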
[9] = molecular target: Dickkopf-related protein 1 (Homo sapiens) (UniProt O94907); assay: DKK1 binders on small-molecule microarrays, primary screen, biochemical, small-molecule microarray, 635 nm fluorescence scan (AID 1106); settings: DKK1 binding, higher = more signal;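 note: score merges emission near 667 nm with signal to noise over three replicate slides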
[10] = tested on: Inhibin beta A chain (activin A); assay: INHBA (activin A) binders on microarrays, primary screen, biochemical, small-molecule microarray, 635 nm fluorescence scan (AID 1107); settings: small-molecule microarray binding, higher = more signal;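 note: mouse activin A protein probed at 4.33 µg/mL on printed slides; score merges bound-protein fluorescence near 667 nm with spot signal-to-noise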
[11] = tested on: Human papillomavirus type 1a protein E7 (residues 44-93); assay: HPV1a E7 fragment binders on microarrays, primary screen, biochemical, small-molecule microarray, residues 44-93, 635 nm fluorescence (AID 1108); settings: small-molecule microarray binding, fluorescence 635 nm; higher = more signal;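 note: E7 fragment applied at 1 µg/mL in TBST for 1 h at 4 C; score combines spot fluorescence with its signal to noise ratio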
[12] = modulators of HCV replicon luciferase signal, primary screen, HCV replication inhibitor project, Huh7 cells, luciferase reporter (AID 1109); settings: 48 h, higher = more signal;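 note: huh7 hepatoma cells harbouring a luciferase neomycin HCV replicon reporter; luciferase luminescence as measure of HCV replicon replication; test concentration not given here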
[13] = molecular target: Left-right determination factor 2 (Homo sapiens) (UniProt O00292); assay: LEFTY2 binders on small-molecule microarrays, primary screen, biochemical, small-molecule microarray, 635 nm fluorescence scan (AID 1110); settings: LEFTY2 binding, higher = more signal
[14] = molecular target: Calmodulin-1 (Homo sapiens) (UniProt P0DP23); assay: CALM1 binders on microarrays, EGTA buffer, profiling panel, biochemical, small-molecule microarray, Cy5-labelled CALM1 (AID 1111); settings: Cy5-CALM1 binding fluorescence, higher = more signal;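 note: labelled calmodulin applied in Tris saline Tween buffer holding calcium plus EGTA and DTT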
[15] = molecular target: Calmodulin-1 (Homo sapiens) (UniProt P0DP23); assay: calcium-bound CALM1 binders on microarrays, profiling panel, artefact control for SMM control-protein annotation, biochemical, small-molecule microarray, Cy5-labelled CALM1, plus calcium (AID 1112); settings: Cy5-CALM1 binding fluorescence, higher = more signal;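 note: score merges spot fluorescence with signal to noise from triplicate slides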
[16] = small-molecule microarray binders of probe aWnt5a, primary screen, biochemical, biotinylated probe, 635/667 nm fluorescence (AID 1113); settings: higher = more signal;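 note: score merges 667 nm fluorescence intensity with signal-to-noise per printed feature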
[17] = small-molecule microarray binders of probe aShh, primary screen, biochemical, biotinylated probe, 635/667 nm fluorescence (AID 1114); settings: higher = more signal;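 note: probe is biotin-labelled aShh protein from a stem cell growth factor screen; measures binding of labelled protein to compounds printed on the slide; score merges feature fluorescence at 667 nm with signal-to-noise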
[18] = small-molecule microarray binders of probe aNog, primary screen, biochemical, biotinylated probe, 635/667 nm fluorescence (AID 1115); settings: higher = more signal;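 note: probe is biotinylated aNog protein used at 0.15 µg/mL for 1 h at 4 C; z-score combines 667 nm fluorescence of each spot with its signal to noise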
[19] = molecular target: Torsin-1A-interacting protein 1 (Homo sapiens) (UniProt Q5JTV8); assay: LAP1 binders from COS7 cell lysate, primary screen, small-molecule microarray, 635/667 nm fluorescence (AID 1116); settings: COS7-hLAP1 lysate binding, 635 nm fluorescence, higher = more signal
[20] = molecular target: Alpha-bungarotoxin (Bungarus multicinctus) (UniProt P60615); assay: alpha-bungarotoxin binders on microarray, profiling panel, artefact control for SMM control protein annotation, biochemical, small-molecule microarray, Alexa647 label, 635/667 nm fluorescence (AID 1117); settings: alpha-BTX-A647 binding fluorescence, higher = more signal
Alpha-bungarotoxin (Bungarus multicinctus), sequence (P60615 whole entry, looked up): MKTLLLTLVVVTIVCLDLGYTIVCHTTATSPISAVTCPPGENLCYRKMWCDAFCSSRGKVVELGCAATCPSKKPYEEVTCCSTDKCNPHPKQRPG

Left-right determination factor 2 (Homo sapiens), sequence (O00292 whole entry, looked up): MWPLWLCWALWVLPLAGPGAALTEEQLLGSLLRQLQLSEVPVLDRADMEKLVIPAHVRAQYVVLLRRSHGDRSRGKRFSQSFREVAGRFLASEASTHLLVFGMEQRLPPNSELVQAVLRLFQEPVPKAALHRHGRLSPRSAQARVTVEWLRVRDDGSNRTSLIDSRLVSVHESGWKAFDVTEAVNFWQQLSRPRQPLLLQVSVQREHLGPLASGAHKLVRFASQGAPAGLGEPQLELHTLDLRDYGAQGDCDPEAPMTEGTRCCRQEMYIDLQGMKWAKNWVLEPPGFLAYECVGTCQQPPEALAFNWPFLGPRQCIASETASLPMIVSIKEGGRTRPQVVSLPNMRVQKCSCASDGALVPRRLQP
Follistatin-related protein 3 (Homo sapiens), sequence (O95633 whole entry, looked up): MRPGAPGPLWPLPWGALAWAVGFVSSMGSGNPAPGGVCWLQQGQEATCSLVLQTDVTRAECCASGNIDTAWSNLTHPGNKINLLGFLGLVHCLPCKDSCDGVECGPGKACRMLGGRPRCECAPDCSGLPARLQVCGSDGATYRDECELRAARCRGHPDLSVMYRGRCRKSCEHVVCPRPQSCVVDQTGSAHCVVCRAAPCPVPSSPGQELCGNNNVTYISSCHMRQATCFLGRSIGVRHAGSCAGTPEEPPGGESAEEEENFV
Epidermal growth factor receptor (Homo sapiens), sequence (P00533 whole entry, looked up): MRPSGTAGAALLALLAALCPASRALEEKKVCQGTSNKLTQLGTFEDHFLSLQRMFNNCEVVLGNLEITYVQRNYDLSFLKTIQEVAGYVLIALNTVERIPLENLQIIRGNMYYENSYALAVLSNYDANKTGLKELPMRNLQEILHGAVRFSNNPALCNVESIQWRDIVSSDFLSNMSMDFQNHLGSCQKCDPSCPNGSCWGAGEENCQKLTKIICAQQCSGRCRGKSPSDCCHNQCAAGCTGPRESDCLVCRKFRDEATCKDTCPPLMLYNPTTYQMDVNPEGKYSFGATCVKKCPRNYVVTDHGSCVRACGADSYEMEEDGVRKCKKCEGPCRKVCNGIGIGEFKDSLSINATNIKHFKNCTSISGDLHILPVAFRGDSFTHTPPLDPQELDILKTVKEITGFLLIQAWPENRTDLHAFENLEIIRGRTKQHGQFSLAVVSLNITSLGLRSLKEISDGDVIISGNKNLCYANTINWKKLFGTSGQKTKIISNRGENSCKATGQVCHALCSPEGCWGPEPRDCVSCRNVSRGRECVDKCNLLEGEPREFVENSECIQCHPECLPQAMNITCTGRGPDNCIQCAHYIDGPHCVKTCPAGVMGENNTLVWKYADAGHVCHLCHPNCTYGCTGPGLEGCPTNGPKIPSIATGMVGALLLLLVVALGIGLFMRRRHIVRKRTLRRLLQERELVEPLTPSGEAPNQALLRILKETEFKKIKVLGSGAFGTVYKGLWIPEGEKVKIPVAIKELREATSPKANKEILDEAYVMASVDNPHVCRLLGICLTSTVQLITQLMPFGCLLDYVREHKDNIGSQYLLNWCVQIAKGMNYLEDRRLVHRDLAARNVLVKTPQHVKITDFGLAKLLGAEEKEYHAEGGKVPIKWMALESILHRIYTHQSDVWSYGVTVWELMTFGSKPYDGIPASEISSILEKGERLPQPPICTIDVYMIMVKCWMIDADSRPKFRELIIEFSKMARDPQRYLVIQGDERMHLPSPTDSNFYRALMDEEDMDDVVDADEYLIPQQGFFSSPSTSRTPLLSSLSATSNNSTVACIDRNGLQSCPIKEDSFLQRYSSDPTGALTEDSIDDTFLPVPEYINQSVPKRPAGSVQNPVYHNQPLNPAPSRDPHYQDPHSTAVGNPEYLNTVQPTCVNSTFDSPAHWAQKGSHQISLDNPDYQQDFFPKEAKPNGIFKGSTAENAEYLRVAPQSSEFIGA
Fibroblast growth factor 10 (Homo sapiens), sequence (O15520 whole entry, looked up): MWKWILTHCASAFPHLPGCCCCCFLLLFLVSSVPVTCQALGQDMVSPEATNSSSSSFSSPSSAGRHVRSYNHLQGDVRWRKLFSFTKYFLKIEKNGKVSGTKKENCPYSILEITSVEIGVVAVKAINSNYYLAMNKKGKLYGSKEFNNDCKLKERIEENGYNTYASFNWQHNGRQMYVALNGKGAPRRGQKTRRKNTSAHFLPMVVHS
Dickkopf-related protein 1 (Homo sapiens), sequence (O94907 whole entry, looked up): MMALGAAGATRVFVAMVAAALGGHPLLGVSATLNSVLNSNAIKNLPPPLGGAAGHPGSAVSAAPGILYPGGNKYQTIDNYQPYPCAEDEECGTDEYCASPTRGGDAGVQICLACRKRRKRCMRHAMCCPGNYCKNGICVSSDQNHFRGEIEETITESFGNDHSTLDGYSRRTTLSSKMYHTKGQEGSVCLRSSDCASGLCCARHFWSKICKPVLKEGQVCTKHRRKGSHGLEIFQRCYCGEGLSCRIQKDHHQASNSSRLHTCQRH
Torsin-1A-interacting protein 1 (Homo sapiens), sequence (Q5JTV8 whole entry, looked up): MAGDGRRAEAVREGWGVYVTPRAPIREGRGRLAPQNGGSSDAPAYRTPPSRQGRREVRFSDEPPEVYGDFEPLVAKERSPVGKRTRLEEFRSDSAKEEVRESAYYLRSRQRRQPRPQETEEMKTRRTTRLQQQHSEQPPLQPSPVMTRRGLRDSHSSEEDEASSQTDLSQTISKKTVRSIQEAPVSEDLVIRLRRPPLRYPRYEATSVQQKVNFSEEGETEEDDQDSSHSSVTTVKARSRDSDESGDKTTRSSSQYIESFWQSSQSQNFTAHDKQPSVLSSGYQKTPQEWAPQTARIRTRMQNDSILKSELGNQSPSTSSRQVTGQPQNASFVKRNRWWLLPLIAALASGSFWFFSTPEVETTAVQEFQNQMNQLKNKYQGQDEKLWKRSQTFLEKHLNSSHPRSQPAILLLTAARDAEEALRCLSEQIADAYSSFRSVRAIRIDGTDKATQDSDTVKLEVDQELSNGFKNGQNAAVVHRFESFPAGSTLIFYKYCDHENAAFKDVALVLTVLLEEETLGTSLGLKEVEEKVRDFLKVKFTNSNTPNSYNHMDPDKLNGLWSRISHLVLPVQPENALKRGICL

Row | SMILES | composite z-score [1] | composite z-score [2] | composite z-score [3] | z-score [4] | composite z-score [5] | composite z-score [6] | composite z-score [7] | composite z-score [8] | composite z-score [9] | composite z-score [10] | composite z-score [11] | z-score [12] | composite z-score [13] | composite z-score [14] | composite z-score [15] | composite z-score [16] | composite z-score [17] | composite z-score [18] | composite z-score [19] | composite z-score [20]
1 | CO[C@H]1COC(=O)[C@@H]2CCCN2C(=O)CC=C[C@@H](C)[C@H](OC)COC(=O)[C@@H](OCc2ccccc2)C=C[C@@H]1C | 0.695 | -0.665 | -1.24 | -1.63 (inactive) | 0.163 | 0.484 | 0.547 | 0.907 | 1.75 | 1.58 | -0.556 | -0.389 | 1.04 | -0.584 | -1.15 | -0.0882 | -0.2 | -0.408 | 0.0642 | -0.178
2 | COC(=O)CC=C[C@@H](C)[C@@H](C=NO[C@H](C)c1cn([C@@H]2COC[C@H]2O)nn1)NS(=O)(=O)c1ccc(C)cc1 | 0.163 | -0.268 | -0.57 | -0.0248 (inactive) | 0.43 | 0.427 | 0.59 | 0.746 | 1.07 | 0.216 | -0.12 | -0.483 | 0.722 | -0.0535 | -0.646 | -0.144 | -0.237 | -0.246 | 0.0982 | -0.361
3 | CCN1C(=O)[C@H]2[C@H]3[C@H](O)[C@H](O)CC(=NO[C@@H](C)c4cn([C@H](CO)Cc5ccccc5)nn4)[C@@H]3CC[C@H]2C1=O | 0.774 | 0.262 | -0.426 | 0.358 (inactive) | 0.792 | 0.92 | 0.182 | 1.14 | 0.692 | -1.1 | 0.696 | -0.262 | 0.636 | 0.711 | -0.209 | -0.0403 | -0.206 | 0.111 | -0.117 | 0.889
4 | CCOC(=O)NN=C1C[C@@H](O)[C@@H](O)[C@@H]2[C@@H]3C(=O)N(C(C)(C)C)C(=O)[C@@H]3CC[C@H]12 | 0.217 | 0.0171 | -0.398 | -0.626 (inactive) | 0.338 | 0.666 | 0.705 | 0.635 | 0.739 | 0.103 | 0.217 | -0.0742 | 0.481 | -0.0749 | -0.913 | 0.0068 | 0.108 | -0.171 | 0.0059 | -0.0211
5 | CC(C)=CCCC(C)=CCON=C1C[C@@H](O)[C@@H](O)[C@@H]2[C@@H]3C(=O)N(C(C)(C)C)C(=O)[C@@H]3CC[C@@H]12 | 0.263 | 0.0156 | -0.046 | -0.0767 (inactive) | 0.313 | 0.426 | 0.619 | 0.51 | 0.18 | 0.231 | 0.0739 | -0.0781 | 0.542 | -0.195 | -0.608 | -0.0203 | -0.0626 | -0.116 | 0.1 | 0.372
6 | CC[C@@H](c1ccccc1)n1c(=O)n2n(c1=O)[C@H]1[C@H](O)[C@@H]3O[C@@H]3C(=NOC[C@@H](O)COCc3ccco3)[C@H]1CC2 | 1.27 | -0.455 | -0.773 | 3.16 (inactive) | 0.145 | -0.693 | -0.264 | -0.378 | 0.239 | 1.09 | -0.629 | -2.55 | 0.0632 | -1.26 | -1.51 | -0.145 | -0.276 | 0.618 | -0.298 | -0.201
7 | CCOC(=O)NN=C1C[C@@H](O)[C@@H](O)[C@@H]2[C@@H]3C(=O)N(Cc4ccc5c(c4)OCO5)C(=O)[C@@H]3CC[C@H]12 | 0.263 | -0.238 | -0.233 | 0.346 (inactive) | 0.0798 | -0.566 | -0.0894 | -0.199 | -0.108 | 0.0787 | 0.581 | 0.603 | -0.0985 | -0.569 | -0.0188 | -0.129 | -0.206 | -0.177 | 1.05 | 0.543
8 | CCOC(=O)[C@H](Cc1ccccc1)NC(=O)CCC1CC(OC(=O)NCCc2ccc(F)cc2)CC2(CCCC(COC(=O)NCCc3ccccc3OC)O2)O1 (stereo not given in full) | 1.14 | -0.275 | -0.556 | -0.0644 (inactive) | 1.06 | 1.28 | 0.42 | 0.857 | 0.782 | -0.314 | 1.37 | -1.19 | 0.515 | 0.63 | -0.403 | -0.0236 | 0.0278 | -0.285 | 0.705 | 0.473
9 | CC(CCN1CCc2nc(-c3ccccc3)c(-c3ccccc3)cc2C1)=NOC[C@@H](O)[C@H]1O[C@@H]2OC(C)(C)O[C@@H]2[C@H]1O | 0.525 | -0.414 | -0.395 | 0.662 (inactive) | 0.743 | 0.587 | 0.28 | 0.583 | 0.341 | 0.376 | 1.12 | -2.73 | 0.642 | 0.12 | -0.233 | -0.139 | -0.0709 | -0.353 | 0.825 | 0.673
10 | C[C@@H]1NC(=O)[C@@H](C)COC(=O)[C@H](C)NC(=O)[C@@H](C)COC1=O | 0.429 | -0.23 | -0.0595 | -1.35 (inactive) | 0.765 | 0.642 | 0.401 | 1.15 | 0.769 | -0.772 | 1.08 | 0.0151 | 0.737 | -0.152 | -0.521 | -0.12 | -0.243 | 0.0209 | -0.143 | 0.144
11 | CC(C)(C)N1C(=O)[C@H]2[C@H]3[C@H](O)[C@H](O)CC(=O)[C@@H]3CC[C@H]2C1=O | 0.369 | -0.227 | -0.658 | 0.343 (inactive) | 0.639 | 0.239 | 0.479 | 0.265 | 0.711 | 0.156 | 0.3 | 0.6 | 0.709 | -0.339 | -0.518 | -0.0125 | 0.0121 | -0.108 | 0.804 | 0.106
